Assay results reported in PubChem BioAssay (NCATS).
Inconclusive results are not listed. A call without a number means that no potency is given here. Unmarked numbers belong to inactive results. Calls of active or inactive are those of the source. Calls follow the shape of the dose curve; as a rule, active = well fitted cell-killing curve with a large enough effect; inconclusive = small, poorly fitted or top-dose-only effect, or effect the other way; inactive = no such curve, though single readings can be large or run the other way.

What was measured:
[1] = Quantitative High-Throughput drug screen in 47 multiple myeloma cell lines against the NCATS MIPE library collection: OCIMY7_PLB cell viability assay (AID 1918987); also: nearly all actives have a fitted effect of over 65% in size
How it was run: (§1)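 Readout: median RLU from CellTiter-Glo after 5 min at room temperature. Preceding step was 48 h drug treatment of 500 cells/well at 37 °C, 5% CO2, with DMSO-only and media-only control wells.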

[2] = Quantitative High-Throughput drug screen in 47 multiple myeloma cell lines against the NCATS MIPE library collection: SKMM1_PLB cell viability assay (AID 1919863); conditions: SKMM1 myeloma viability, CellTiter-Glo ATP, 48 h; viability: stronger effect = lower value; also: nearly all actives have a fitted effect of over 35% in size; as to viability: series mostly up to about 46 µM
How it was run: as §1

[3] = Quantitative High-Throughput drug screen in 47 multiple myeloma cell lines against the NCATS MIPE library collection: U266_ATCC cell viability assay (AID 1919864); also: nearly all actives have a fitted effect of over 35% in size
How it was run: as §1

[4] = Quantitative High-Throughput drug screen in 47 multiple myeloma cell lines against the NCATS MIPE library collection: XG6_PLB cell viability assay (AID 1919865); also: nearly all actives have a fitted effect of over 40% in size
How it was run: as §1

[5] = Quantitative High-Throughput drug screen in 47 multiple myeloma cell lines against the NCATS MIPE library collection: OPM1_PLB cell viability assay (AID 1918989); also: nearly all actives have a fitted effect of over 40% in size
How it was run: as §1

[6] = Quantitative High-Throughput drug screen in 47 multiple myeloma cell lines against the NCATS MIPE library collection: UTMC2_PLB cell viability assay (AID 1919868); also: nearly all actives have a fitted effect of over 55% in size
How it was run: as §1

[7] = Quantitative High-Throughput drug screen in 47 multiple myeloma cell lines against the NCATS MIPE library collection: PE2_PLB cell viability assay (AID 1919869); also: nearly all actives have a fitted effect of over 35% in size
How it was run: as §1

[8] = Quantitative High-Throughput drug screen in 47 multiple myeloma cell lines against the NCATS MIPE library collection: OCIMY5_PLB cell viability assay (AID 1918988); also: nearly all actives have a fitted effect of over 65% in size
How it was run: as §1

[9] = Quantitative High-Throughput drug screen in 47 multiple myeloma cell lines against the NCATS MIPE library collection: XG1_PLB cell viability assay (AID 1919866); also: nearly all actives have a fitted effect of over 35% in size
How it was run: as §1

[10] = Quantitative High-Throughput drug screen in 47 multiple myeloma cell lines against the NCATS MIPE library collection: VP6_DJ cell viability assay (AID 1919867); also: nearly all actives have a fitted effect of over 40% in size
How it was run: as §1
Potency is read from the fitted curve at half-maximal effect.

SMILES	Potency [1]	Potency [2]	Potency [3]	Potency [4]	Potency [5]	viability [2]	Potency [6]	Potency [7]	Potency [8]	Potency [9]	Potency [10]
N[C@@H](Cc1ccc(O)c(O)c1)C(=O)O	inactive	26.4 µM (active)	inactive	inactive	–	–	–	–	–	–	–
Nc1[nH]c(=O)ncc1F	inactive	–	2.64 µM (active)	26.4 µM (active)	inactive	117%	inactive	inactive	–	–	–
Cc1oc(=O)oc1CN1CCN(c2cc3c(cc2F)c(=O)c(C(=O)O)c2n3C(C)S2)CC1 (stereo not given)	inactive	–	inactive	–	inactive	–	–	13.2 µM (active)	–	–	–
CN(C)CCc1c[nH]c2ccc(CS(=O)(=O)N3CCCC3)cc12	–	–	inactive	–	inactive	119%	–	–	inactive	–	–
CCC(=O)O[C@]1(C(=O)CCl)[C@@H](C)C[C@H]2[C@@H]3CCC4=CC(=O)C=C[C@]4(C)[C@@]3(F)[C@@H](O)C[C@@]21C	–	–	–	inactive	inactive	109%	–	inactive	1.32 µM (active)	inactive	0.0332 µM (active)
CC1=NN(c2ccccc2)C(=O)C1	inactive	–	–	7.43 µM (active)	inactive	–	–	inactive	–	–	–
COc1cc2c(Nc3ccc(Br)cc3F)ncnc2cc1OCC1CCN(C)CC1	–	–	20.9 µM (active)	7.43 µM (active)	6.62 µM (active)	–	–	–	18.7 µM (active)	7.43 µM (active)	–
COc1nc(N)nc2c1ncn2[C@@H]1O[C@H](CO)[C@@H](O)[C@@H]1O	–	–	16.6 µM (active)	inactive	inactive	124%	–	inactive	inactive	–	inactive
Cc1cccc(Nc2ccncc2S(=O)(=O)NC(=O)NC(C)C)c1	–	–	inactive	inactive	inactive	–	inactive	inactive	0.0013 µM (active)	–	7.43 µM (active)
COC(=O)Nc1nc2ccc(S(=O)c3ccccc3)cc2[nH]1 (stereo not given)	7.43 µM (active)	–	–	9.35 µM (active)	–	–	–	–	16.6 µM (active)	8.33 µM (active)	–
CNC1CCCN(c2c(F)cc3c(=O)c(C(=O)O)cn(C4CC4)c3c2OC)C1 (stereo not given)	1.32 µM (active)	–	–	inactive	5.9 µM (active)	118%	–	inactive	–	–	–
CCn1cc(C(=O)O)c(=O)c2cc(F)c(N3CCNCC3)nc21	–	–	–	inactive	inactive	102%	inactive	–	inactive	inactive	–
CC(=O)CC(c1ccccc1)c1c(O)c2ccccc2oc1=O (stereo not given)	inactive	–	–	inactive	inactive	–	–	inactive	–	–	inactive
O=S(=O)(O)CCS	inactive	–	–	inactive	inactive	136%	inactive	–	–	–	–
CNNCc1ccc(C(=O)NC(C)C)cc1	–	9.35 µM (active)	inactive	inactive	inactive	–	–	inactive	16.6 µM (active)	–	–
COc1ccc2cc3[n+](cc2c1OC)CCc1cc2c(cc1-3)OCO2	–	14.8 µM (active)	9.35 µM (active)	16.6 µM (active)	18.7 µM (active)	–	3.32 µM (active)	14.8 µM (active)	14.8 µM (active)	16.6 µM (active)	7.43 µM (active)
CC(C)OC(=O)C(C(=O)OC(C)C)=C1SC=CS1	inactive	–	–	inactive	–	–	–	inactive	–	–	–
Cc1nnc(C(=O)NC(C)(C)c2nc(C(=O)NCc3ccc(F)cc3)c(O)c(=O)n2C)o1	inactive	–	inactive	inactive	inactive	152%	inactive	inactive	–	–	inactive
NC(=O)c1cccnc1	–	–	inactive	16.6 µM (active)	inactive	105%	inactive	inactive	inactive	inactive	inactive
CCN(CC)CCn1c(=O)c(Cc2ccc(OC)cc2)nc2ccccc21	–	–	inactive	–	inactive	134%	–	inactive	inactive	inactive	–
COc1cc(NS(=O)(=O)c2ccc(N)cc2)nc(OC)n1	inactive	–	inactive	inactive	inactive	133%	–	inactive	–	–	–
CCOC(=O)[C@H](CCc1ccccc1)N[C@H]1CS[C@H](c2cccs2)CN(CC(=O)O)C1=O	–	14.8 µM (active)	5.9 µM (active)	2.35 µM (active)	5.9 µM (active)	–	11.8 µM (active)	–	16.6 µM (active)	–	0.296 µM (active)
NS(=O)(=O)c1cc2c(cc1Cl)NC(C(Cl)Cl)NS2(=O)=O (stereo not given)	–	–	–	inactive	inactive	112%	–	inactive	inactive	inactive	inactive
